# Assay results taken from PubChem BioAssay (NCI).
# Compounds without any hit were thinned out: in the full panel of roughly 79,000, 15% have a hit. Values without a mark were called inactive. Activity calls are given as the source filed them. Rule as the data show it: active = growth inhibition above about 70%; inactive = the rest.
# Assay: NCI Yeast Anticancer Drug Screen. Data for the rad14 strain (AID 159);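 also: 0% = growth of vehicle-treated control cultures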
# Conditions: S. cerevisiae rad14 strain growth inhibition, hits give high values
# Method: Growth inhibition of yeast strains with defined genetic alterations is measured as a screen for potential anti-cancer activity. Selected strains with alterations in DNA damage repair or cell cycle control were exposed to compounds and growth inhibition was measured relative to vehicle treated controls. The strain used in this assay is rad14
SMILES,growth inhibition (at 1.2 µM) [%],growth inhibition (at 3.7 µM) [%],growth inhibition (at 11.0 µM) [%],growth inhibition (at 33.0 µM),growth inhibition (at 100.0 µM)
CCn1ncc(N=O)c1N,-2,4,15,32%,41%
O=C1OC2C(O)COC2(OCc2c[nH]c3ccccc23)C1O (stereo not given) (tested in a mixture with another compound),-2,2,4,30%,95% (active)
COCCCN(Cc1cc(OC)c(OC)c(OC)c1)C(=S)Nc1cccc(Cl)c1,-28,-7,-32,-32%,15%
CNc1nc(C)nc2c1cnn2-c1ccc([N+](=O)[O-])cc1,11,2,22,24%,25%
COc1ccc(N)c2c1C(=O)c1ccccc1C2=O,-6,-23,2,29%,93% (active)
CCOc1ccc(C(=O)CCC(=O)O)c(C)c1,0,1,7,13%,25%
Nc1nc(N)c2cc(Sc3ccc4ccccc4c3)ccc2n1,-13,-2,69,96% (active),94% (active)
CCc1[nH]nc(C(N)=O)c1N=NN(C)C,-1,-3,3,13%,41%
